Assay outcomes (PubChem)
Wnt bcat act = activates Wnt/beta-catenin signaling in a reporter cell assay; activator, plate reader; activation, % at 9.35 µM; 1.2% of 300,000 active; in the data active means activation above about 30%, passing the limit was not always enough
esBAF inh = SWI/SNF esBAF complex inhibition | mouse ES cells, Bmi1-luciferase knock-in reporter, 24 h; 100% = twice the neutral-well signal | reporter increase, % at 12.5 µM | 2% of 350,000 active | AID 602393; in the data active means activation above about 40%;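 further: a rise in the Bmi1 reporter signal indicates esBAF inhibition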
SMARCA2 act = activators of SMARCA2 function | 1% of 370,000 active | activation, % at 9.1 µM | MG213 cells, MMTV-luciferase reporter, dexamethasone, overnight | AID 652017; in the data active means activation above about 7.8%
HSF1 activator = increases HSF-1 driven luciferase reporter signal; NIH3T3-HGL HSF-1 luciferase reporter, MG132, 8 h; 100% = twice DMSO control signal; activation, % at 9 µM; 1.7% of 300,000 active;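 active means mean replicate activation of at least 50% with a set share of replicates each reaching 50%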
HSF1 inh = HSF1 inhibition | 0.77% of 300,000 active | activity change, negative = inhibition, % at 7.5 µM (by protocol) | AID 2098 | NIH3T3-HGL HSE-luciferase, MG132-induced, luminescence 8 h; hits give low values;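 active means more than half of replicate wells show activity change below -50%, luminescence cut by over half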;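 further: luciferase reports HSF-1 transcriptional activity via heat shock element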
MITF TRPM1 HTS = activators of MITF-driven TRPM1 promoter activity in SK-MEL-5 cells; SK-MEL-5 TRPM1-promoter luciferase, 24 h; % of positive control, neutral wells = 0; activation, % at 12.5 µM; 0.75% of 300,000 active; AID 588334;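 active means mean activation of at least 80% with every replicate also reaching 80%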
Large screens that a line does not name were inactive; ! = not active in a repeat. A selection: hits, their analogues and other compounds. The true share with any hit is near 4.3%.

Cc1ccc2nc(NC(=O)CSCC(=O)OCC(=O)c3ccc(Br)cc3)sc2c1	HSF1 inh -66.3 (no result: MITF TRPM1 HTS)
O=C(COC(=O)c1ccccc1)NCC1CCCO1 (stereo not given)	esBAF inh 49 (no result: Wnt bcat act)
c1cncc(-c2nnc(SCc3cccc4ccccc34)o2)c1	none
O=C(/C(=N/N=C/c1ccc(O)c(O)c1)c1ccccc1)c1ccccc1	HSF1 activator 90.0 (no result: esBAF inh)
CN(C)c1ccc(C2Nc3ccccc3C(=O)N2CCCN2CCOCC2)cc1 (stereo not given)	HSF1 inh -68.1
O=C(N/N=C/c1ccc[nH]1)c1ccc(COc2cccc3cccnc23)cc1	HSF1 inh -69
O=C(Nc1nccs1)c1ccc(Br)o1	none (no result: Wnt bcat act)
COCCCC/C(=N\OCCN)c1ccc(C(F)(F)F)cc1	HSF1 inh -81!
CCOC(=O)c1cccc(NC(=O)Nc2ccc(OCC)cc2)c1	none (no result: esBAF inh)
Cc1cccc(NC(=O)CCc2c(C)nn(-c3ccc(N4CCCCC4)nn3)c2C)c1	HSF1 activator 64
COc1cccc(Nc2ncnc3c2cnn3-c2cccc(C)c2)c1	esBAF inh 56.1 (no result: Wnt bcat act, MITF TRPM1 HTS)
COCC#Cc1ccc2c(c1)O[C@@H](CN(C)CC1CCOCC1)[C@H](C)CN([C@H](C)CO)S2(=O)=O	none (no result: Wnt bcat act, SMARCA2 act, HSF1 activator, HSF1 inh, MITF TRPM1 HTS)
O=C(O)c1ccc(N/N=C/c2cccc(F)c2)cc1	none (no result: Wnt bcat act, esBAF inh)
C[C@@H]1CCCCO[C@@H](CN(C)C(=O)Nc2ccc3c(c2)OCO3)[C@H](C)CN([C@H](C)CO)C(=O)c2cc(NC(=O)Nc3ccc4c(c3)OCO4)ccc2O1	esBAF inh 80 (no result: Wnt bcat act, SMARCA2 act, HSF1 activator, HSF1 inh, MITF TRPM1 HTS)
O=C(Nc1ccc2c(c1)OCO2)c1ccccn1	Wnt bcat act 46 (no result: HSF1 activator, HSF1 inh)
O=C(NCC[C@@H]1CC[C@@H](NC(=O)C2CCCCC2)[C@@H](CO)O1)Nc1ccc(Cl)cc1	none (no result: Wnt bcat act, SMARCA2 act, HSF1 activator, HSF1 inh, MITF TRPM1 HTS)
O=C(NOCc1ccccc1)c1ccc(Cl)cc1	none (no result: HSF1 activator, HSF1 inh)
CC(C)NC(=O)N(C)C[C@@H]1Oc2c(cccc2N(C)C)C(=O)N([C@H](C)CO)C[C@H]1C	none (no result: Wnt bcat act, SMARCA2 act, HSF1 activator, HSF1 inh, MITF TRPM1 HTS)
O=C(c1ccco1)c1nnn(Cc2ccccc2)c1-c1ccccc1	HSF1 activator 64.4
COc1cccc(-c2cc(C(=O)NCCc3ccccc3)no2)c1	none (no result: Wnt bcat act)
O=C(O)c1cccc(N/N=C/c2ccc(OC(F)(F)F)cc2)c1	HSF1 inh -56.0
COc1ccc2c(CC(=O)Nc3nccs3)coc2c1	HSF1 activator 72
CNC[C@H]1Oc2ccc(NS(=O)(=O)c3ccc(F)cc3)cc2CC(=O)N([C@H](C)CO)C[C@@H]1C	none (no result: Wnt bcat act, SMARCA2 act, HSF1 activator, HSF1 inh, MITF TRPM1 HTS)
O=C(CCCc1ccccc1)NC12CC3CC(CC(C3)C1)C2	esBAF inh 54.2, HSF1 activator 69.2, MITF TRPM1 HTS 102.3
O=C(Nn1cnc2ccccc2c1=O)c1c(F)cccc1F	Wnt bcat act 44.3
C[C@@H]1CN([C@@H](C)CO)S(=O)(=O)c2ccc(Br)cc2O[C@H]1CN(C)C(=O)c1cnccn1	none (no result: Wnt bcat act, SMARCA2 act, HSF1 activator, HSF1 inh, MITF TRPM1 HTS)
COc1ccc(-c2nc3ccccc3s2)cc1	none (no result: esBAF inh, HSF1 activator, HSF1 inh)
C[C@H]1CN([C@@H](C)CO)C(=O)CCCn2nncc2CO[C@@H]1CN(C)S(=O)(=O)c1ccc(Oc2ccccc2)cc1	none (no result: Wnt bcat act, SMARCA2 act, HSF1 activator, HSF1 inh, MITF TRPM1 HTS)
COc1ccc(CCNC(=O)Nc2cccc([N+](=O)[O-])c2)cc1OC	HSF1 activator 71 (no result: esBAF inh)
C[C@@H]1CCCCO[C@@H](CN(C)S(C)(=O)=O)[C@H](C)CN([C@H](C)CO)C(=O)c2cc(NS(C)(=O)=O)ccc2O1	none (no result: Wnt bcat act, SMARCA2 act, HSF1 activator, HSF1 inh, MITF TRPM1 HTS)
COc1ccc(S(=O)(=O)Nc2ccc3c(c2)C(=O)N([C@@H](C)CO)C[C@@H](C)[C@H](CN(C)Cc2ccccc2)O3)cc1	none (no result: Wnt bcat act, SMARCA2 act, HSF1 activator, HSF1 inh, MITF TRPM1 HTS)
O=C(Cc1ccc2c(c1)OCCO2)c1c(O)cc(O)cc1O	esBAF inh 55.4
N#Cc1c(Cl)nc(N/N=C/c2ccccc2)c(Cl)c1Cl	HSF1 activator 63 (no result: esBAF inh)
C[C@@H]1CN([C@H](C)CO)C(=O)c2cc(NC(=O)C3CCCCC3)ccc2O[C@H]1CN(C)S(=O)(=O)c1ccc(Cl)cc1	none (no result: Wnt bcat act, SMARCA2 act, HSF1 activator, HSF1 inh, MITF TRPM1 HTS)
COc1ccc(/C(N)=N/OC(=O)CCc2ccccc2)cc1OC	none (no result: Wnt bcat act, esBAF inh)
COc1ccc(Nc2ccc([N+](=O)[O-])cn2)cc1	none (no result: MITF TRPM1 HTS)
Brc1ccc(-c2nnc(SCCC3OCCCO3)o2)cc1	none (no result: Wnt bcat act)
CC(=O)Nc1sc(C)c(C)c1C(=O)OCCOc1ccccc1	esBAF inh 55.3, HSF1 activator 61.7
CC(=O)c1c(C)[nH]c(C(=O)COC(=O)C2CC2)c1C	none
